Assay results as given in PubChem BioAssay AID743126 (The Scripps Research Institute Molecular Screening Center, 2013).
Out of some 370,000 compounds screened, about 2,100 (0.57%) were called active. This excerpt belongs to a sample that is enriched for actives. A number with no mark means an inactive call.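 Rule for the calls: active = inhibition above mean plus 3 SD of compounds lying within the high and low control bounds (cut at about 19% in these data); inactive = the rest.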

Each molecule was assayed against Group 3 secretory phospholipase A2 (Homo sapiens) (UniProt Q9NZ20) (assay: HGIII-sPLA2 enzyme inhibition – biochemical, QFRET, BODIPY PC-A2 liposome substrate, primary screen (AID 743126;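 note: 0% = median of test compound wells and 100% = no enzyme DMSO wells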)). Settings: QFRET BODIPY PC-A2 liposome hydrolysis, fluorescence; at 12.2 µM; hits give high values.
Sequence of Group 3 secretory phospholipase A2 (Homo sapiens) (Q9NZ20 whole entry, looked up): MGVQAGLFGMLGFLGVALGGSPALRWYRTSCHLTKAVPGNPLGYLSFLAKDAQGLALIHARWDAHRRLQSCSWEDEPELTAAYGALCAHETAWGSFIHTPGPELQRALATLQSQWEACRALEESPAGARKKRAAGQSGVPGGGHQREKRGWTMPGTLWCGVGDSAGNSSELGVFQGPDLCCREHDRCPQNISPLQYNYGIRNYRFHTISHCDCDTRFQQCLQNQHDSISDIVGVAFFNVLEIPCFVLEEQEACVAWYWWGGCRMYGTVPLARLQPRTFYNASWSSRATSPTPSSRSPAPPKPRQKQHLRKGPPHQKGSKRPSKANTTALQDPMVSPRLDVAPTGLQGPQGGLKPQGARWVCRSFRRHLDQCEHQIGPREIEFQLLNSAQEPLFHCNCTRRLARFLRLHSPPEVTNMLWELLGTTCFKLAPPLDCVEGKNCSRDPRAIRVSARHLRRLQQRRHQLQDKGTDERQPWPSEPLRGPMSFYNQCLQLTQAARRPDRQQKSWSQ

Q: `C[C@]12CCC3C(CC[C@H]4C[C@@H](O)CC[C@]34C)C1CC[C@@H]2O` (stereo not given in full) was tested. Which inhibition did it give?
A: 21.1% (active)

Q: With `CNC(=O)O/N=C(\N)Cc1csc2ccc(Cl)cc12` as the molecule, how does the inhibition read?
A: -5.86%

Q: How did the inhibition turn out when `CC1=CC(=Cc2sc3ccccc3[n+]2C)C=C(C)O1` was run?
A: 5.85%

Q: `C[C@@]1([C@@H](NP(=O)(c2ccccc2)c2ccccc2)c2ccccc2)C[C@H]1CCO` was tested. Which inhibition did it give?
A: -0.39%

Q: How did the inhibition turn out when `CN1CCN(C(=S)SCC(=O)Nc2ccc(Cl)cc2C(=O)c2ccccc2)CC1` was run?
A: -21.3%

Q: With `C[C@]12CCC3C(CC[C@H]4[C@H](O)[C@H](O)CC[C@]34C)C1CC[C@@H]2O` (stereo not given in full) as the molecule, how does the inhibition read?
A: 11.6%

Q: With `COc1ccc(C(=O)C2CN(C)CC2C(=O)c2ccc(OC)cc2)cc1` (stereo not given) as the molecule, how does the inhibition read?
A: -10.5%

Q: How did the inhibition turn out when `O=C(COC(=O)c1ccccc1)Nc1ccc(Cl)cc1C(=O)c1ccccc1` was run?
A: 21.3% (active)

Q: How did the inhibition turn out when `C[C@]12CC[C@H](O)CC1=C([N+](=O)[O-])CC1C2CC[C@@]2(C)C1CC[C@@H]2O` (stereo not given in full) was run?
A: -3.04%

Q: How did the inhibition turn out when `O=C(CCNS(=O)(=O)c1ccccc1)Nc1ccc(Cl)cc1C(=O)c1ccccc1` was run?
A: -26.4%
